Test results from PubChem BioAssay AID2533 (National Center for Advancing Translational Sciences (NCATS), 2010).
“And” between values parts separate entries of the source, which are not always exact repeats. Identical values can stand only once. Results filed as inconclusive are left out. The source made the active and inactive calls. The call rests on the fitted dose curve; in most records, active means well fitted activation curve with a large enough effect; inconclusive means small, poorly fitted or top-dose-only effect; inactive means flat fitted curve, though single readings scatter.

molecular target: Pyruvate kinase PKM (Homo sapiens) (UniProt P14618); assay: Confirmation Concentration-Response Assay for Activators of Human Muscle isoform 2 Pyruvate Kinase: for Probe SAR; conditions: purified PKM2, ATP generation, Kinase-Glo luminescence; series mostly up to 57.5 µM; activity change, positive = activation: at the top concentration; further: nearly all actives have a fitted effect of over 60% in size; on activity change, positive = activation: % of control where 0% means no effect
From the text: NIH Chemical Genomics Center [NCGC]
Matthew G. Vander Heiden, M.D., Ph.D. [Harvard Medical School, 77 Avenue Louis Pasteur, Boston, MA 02115]
Human pyruvate kinase muscle 2 (hPK-M2) enzyme was supplied as a highly purified (>95% pure) preparation from Harvard Medical School and assayed for its ability to generate ATP from ADP using phosphoenolpyruvate (PEP) as a substrate. ATP generation was detected in a coupled reaction by luciferase-mediated luminescence, an ATP-dependent process. […] The enzyme was assayed at an intermediate level of activity to screen for both inhibitors and activators.
NCGC Assay Protocol Summary:
Three uL of substrate mix (at r.t.) in assay buffer (50 mM Imidazole pH7.2, 50 mM KCl, 7 mM MgCl2, 0.01% Tween 20, 0.05% BSA) was dispensed into white solid bottom 1,536 well microtiter plates so that the final concentrations of substrates in the assay were 0.1 mM ADP and 0.5 mM PEP. 23 nL of compound were delivered by a pin tool and 1 uL of enzyme mix (final concentration of 0.1 nM) in assay buffer (4 degree Celsius) was added. Plates were incubated at room temperature for 1 hour. Two uL of detection mix (Kinase-Glo, Promega; at 4 degree Celsius protected from light) was added and luminescence read by a ViewLux (Perkin Elmer) at 1 second exposure/plate. Data were normalized to the uninhibited (column 3) and AC100 inhibition (no enzyme in column 2). To monitor activation, the first column contained a titration of the activator, NCGC00031955-03 (16-point 1:2 dilutions in duplicate starting at 57 uM) and the first 16 rows of column 4 contained 57 uM of NCGC00031955-03.
Potency means the concentration at half of the fitted maximal effect.

Chain of Pyruvate kinase PKM (Homo sapiens) (P14618 whole entry, looked up, canonical isoform): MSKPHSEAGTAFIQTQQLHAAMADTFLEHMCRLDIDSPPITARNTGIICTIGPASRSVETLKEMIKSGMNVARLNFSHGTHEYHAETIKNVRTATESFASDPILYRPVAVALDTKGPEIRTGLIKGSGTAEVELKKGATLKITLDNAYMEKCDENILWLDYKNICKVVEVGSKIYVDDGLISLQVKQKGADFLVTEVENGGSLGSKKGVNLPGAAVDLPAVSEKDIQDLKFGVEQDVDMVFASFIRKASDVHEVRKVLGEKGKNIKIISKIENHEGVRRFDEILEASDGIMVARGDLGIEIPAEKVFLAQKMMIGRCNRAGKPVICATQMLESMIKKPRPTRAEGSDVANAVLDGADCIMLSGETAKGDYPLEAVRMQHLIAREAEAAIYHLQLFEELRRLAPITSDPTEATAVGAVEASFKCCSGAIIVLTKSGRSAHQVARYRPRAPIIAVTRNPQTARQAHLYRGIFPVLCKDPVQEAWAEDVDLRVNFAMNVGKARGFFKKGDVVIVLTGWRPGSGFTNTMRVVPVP

Activity change, positive = activation, inactive:
O=S1(=O)N=C(Oc2cccc(Cl)c2)c2ccccc21 10.9%
Cc1ccc(N2C(=O)c3ccccc3C2=O)c(C)c1 0.597%
COc1ccc(Nc2c(-c3ccc(C)o3)nc3ccccn23)cc1 23.2%
O=C1c2ccccc2C(=O)N1c1cccnc1 7.54%
Cc1ccn2c(NC3CCCCC3)c(-c3ccc(C)o3)nc2c1 -1.24%
Nc1ccccc1OC1=NS(=O)(=O)c2ccccc21 16.3%
Cc1cccc(OC2=NS(=O)(=O)c3ccccc32)c1 14.9%
O=S1(=O)N=C(Oc2ccc3ccccc3c2)c2ccccc21 3.06%
O=[S+]1([O-])N=C(Oc2cccnc2)c2ccccc21 3.92%
O=C1c2ccccc2C(=O)N1c1cccc(=O)[nH]1 -0.118%
COc1ccccc1OC1=NS(=O)(=O)c2ccccc21 14.5%
Cc1ccccc1Nc1c(-c2ccc(Cl)s2)nc2ccccn12 1.18%
O=C1c2ccccc2C(=O)N1Cc1cccnc1 2.16%
O=S1(=O)N=C(Oc2ccccc2Br)c2ccccc21 2.94%
CCSC1=NS(=O)(=O)c2ccccc21 8.09%
Cc1ccc(Nc2c(-c3ccc(C)o3)nc3ccccn23)cc1 20.3%
Cc1ccccc1Nc1c(-c2ccccc2)nc2cccc(C)n12 0.431%
O=C1c2ccccc2C(=O)N1c1noc2ccccc12 12.9%
O=S1(=O)N=C(N2CCOCC2)c2ccccc21 -8.06%
O=C1c2ccccc2C(=O)N1c1cccc2cccnc12 7.05%
O=C1CCc2cc([S+](=O)([O-])Nc3ccc(N[S+](=O)([O-])c4ccc5c(c4)CCC(=O)N5)cc3)ccc2N1 1.69%

Potency, active:
COc1cccc(Cn2ncc3c4sc(S(C)=O)cc4n(C)c3c2=O)c1 (stereo not given) 0.073 µM
O=C1CCc2cc(S(=O)(=O)Nc3cccc(Cl)c3)ccc2N1 0.41 µM
O=C1CCc2cc(S(=O)(=O)Nc3cccc(C(F)(F)F)c3)ccc2N1 13 µM
Cc1ccc(NS(=O)(=O)c2cc3c(cc2N(C)C)NC(=O)CC3)cc1C 0.366 µM
COc1cc(F)c(S(=O)(=O)N2CCN(S(=O)(=O)c3ccc(N)cc3)CC2)c(F)c1 0.13 µM
O=C1CCc2cc(S(=O)(=O)Nc3cccc4ccccc34)ccc2N1 13 µM
Cc1cc2c(s1)c1cnn(Cc3cc(F)ccc3F)c(=O)c1n2C 1.12 µM
O=C1CCc2cc(S(=O)(=O)Nc3ccc(F)c(Cl)c3)ccc2N1 0.291 µM
Cc1cc2c(s1)c1cnn(Cc3cc(F)c(F)cc3F)c(=O)c1n2C 1.12 µM
COc1cc(F)c(S(=O)(=O)N2CCN(S(=O)(=O)c3cccc(N)c3)CC2)c(F)c1 0.0231 µM
Cc1c(Cl)cccc1NS(=O)(=O)c1cc2c(cc1F)NC(=O)CC2 3.66 µM
Cc1ccc(NS(=O)(=O)c2cc3c(cc2Br)NC(=O)CO3)cc1C 18.3 µM
COc1cc(F)c(S(=O)(=O)N2CCCN(S(=O)(=O)c3cccc(N)c3)CC2)c(F)c1 1.16 µM and 1.46 µM
Cc1ccc(NS(=O)(=O)c2ccc3c(c2)CCC(=O)N3)cc1C 0.651 µM
O=C1CCc2cc(S(=O)(=O)Nc3ccc(F)cc3)ccc2N1 6.51 µM
COc1cc(F)c(S(=O)(=O)N2CCCN(S(=O)(=O)c3ccc(NC(C)=O)cc3)CC2)c(F)c1 16.3 µM
CC(=O)Nc1cccc(S(=O)(=O)N2CCN(S(=O)(=O)c3c(F)cccc3F)CC2)c1 14.6 µM
O=C1CCc2cc(S(=O)(=O)Nc3cccc(F)c3)ccc2N1 0.919 µM
O=C1CCc2cc(S(=O)(=O)Nc3ccc4c(c3)OCCO4)ccc2N1 20.6 µM
